# Source: PubChem BioAssay AID1745849 (National Center for Advancing Translational Sciences (NCATS), 2022)
# The campaign covered roughly 2,100 compounds. About 320 (15%) were called active. Not shown: some 52% with an inconclusive outcome. Calls come from the whole dose curve; as a rule, active = well fitted cell-killing curve with a large enough effect; inconclusive = small, poorly fitted or top-dose-only effect, or effect the other way; inactive = flat fitted curve, though single readings scatter. The list shows a part of the results.
# Assay: Viability Counterscreen for CMV-Luciferase Assay of Inhibitors of ATXN expression; note: nearly all actives have a fitted effect of over 55% in size
# Conditions: HEK-293 CMV-luciferase cells viability, protease fluorescence, 24 h; activity change, negative = cytotoxicity: at the top concentration
# Procedure, shortened: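 HEK-293 cells stably expressing a CMV-luciferase reporter were exposed to compounds at several concentrations for 24 hr at 37 degree C. Viability was read as Gly-Phe-AFC fluorescence (25 uM final, 30 min). SteadyGlo luminescence was then measured after 5 min.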
# % is set by controls: 0 for no effect and ±100 for the full control effect; potency is the fitted concentration of half-maximal effect.
SMILES,"activity change, negative = cytotoxicity",Potency
Cc1cc(=O)oc2c1c(C)nn2-c1cccc(Cl)c1,0.11% (inactive),–
CCc1ccc(C(=O)NNC(=O)C2CCN(c3ncnc4sc(C)c(C)c34)CC2)cc1,-11% (inactive),–
O=C(CSc1nc2ncc(Br)cc2[nH]1)Nc1ccccc1-c1ccccc1,-18.9% [at 57.5 µM] (inactive),–
Cc1ccc(C)c(OCCCC(=O)Nc2nccs2)c1,-27.1% [at 57.5 µM] (inactive),–
O=C(c1ccco1)N(CCCN1CCOCC1)c1nc(-c2ccc(Cl)cc2)cs1,6.96% (inactive),–
Cc1ccc(S(=O)(=O)c2nc(S(C)(=O)=O)sc2N2CCCCC2C)cc1 (centres undefined),-26.2% [at 57.5 µM] (inactive),–
CN(C)S(=O)(=O)c1cccc(N2C(=O)CC3(CCCCC3)CC2=O)c1,-2.8% (inactive),–
Cc1ccc(Cl)cc1-c1ccc(C=Nc2ccc(N3CCOCC3)cc2)o1,-12.6% [at 57.5 µM] (inactive),–
Oc1ccc(Cl)cc1Sc1cc(Cl)ccc1O,–,20 µM (active)
CN(c1ccccc1)c1ccc(/C=N/NC(=O)CC#N)cc1,-8.07% [at 57.5 µM] (inactive),–
COc1ccc2c(Cl)c(C(=O)NN)sc2c1,3.31% (inactive),–
CCc1ccc(-c2nc(CS(=O)CC(=O)NCc3ccco3)c(C)o2)cc1 (centres undefined),14.7% (inactive),–
Cc1cc(NCc2ccccn2)n2nc(C)c(-c3ccc(Cl)cc3)c2n1,–,20 µM (active)
Cc1cc(C)cc(OCC(=O)NNC(=S)NC(=O)C2CC2)c1,-23.3% (inactive),–
CCCC(=O)N1CCCC(c2cc(C(=O)Nc3ccccc3)no2)C1 (centres undefined),-9.15% [at 57.5 µM] (inactive),–
COc1cc(/C=C/c2ccc3cccc(O)c3n2)cc(OC)c1OC,-28.4% [at 57.5 µM] (inactive),–
CC(C)CC(=O)NC(=S)NNC(=O)c1ccc(NC(=O)C2CCCCC2)cc1,-9.14% (inactive),–
COc1ccc(S(=O)(=O)N(C)C)cc1NC(=O)C1CCN(c2ncnc3sc(C)c(C)c23)CC1,-27.6% [at 57.5 µM] (inactive),–
Cc1nn(C)c(C)c1NC(=O)CSc1nc(Cc2ccccc2)nc2c1cnn2-c1ccccc1,26.3% (inactive),–
COc1ccc(NC(C)C(=O)N/N=C/c2c(O)ccc3ccccc23)cc1 (centres undefined),–,8.91 µM (active)
O=C(Nc1nc(-c2ccccc2)cs1)c1ccccc1NS(=O)(=O)c1ccc(F)cc1,–,3.16 µM (active)
COc1ccc(C)cc1NC(=O)CSc1ccc(-c2ccccn2)nn1,–,12.6 µM (active)

SMILES,"activity change, negative = cytotoxicity",Potency
O=[N+]([O-])c1ccc(O)c2ncccc12,–,10 µM (active)
O=[N+]([O-])c1ccc(NC(c2ccccc2)c2ccc3cccnc3c2O)cc1 (centres undefined),–,11.2 µM (active)
CC(C)n1c(NCc2cc(Cl)ccc2O)nc2ccccc21,-6.93% (inactive),–
CCc1ccc(/C=C/C(=O)c2cc(Br)ccc(=O)c2O)cc1,–,28.2 µM (active)
S=C(Nc1cc(Cl)ccc1Oc1ccccc1)N1CCN(c2ccccn2)CC1,–,25.1 µM (active)
CCc1nc2c(OCCOc3ccc(F)cc3)cccn2c1N(C)C(=O)c1ccco1,14.6% [at 57.5 µM] (inactive),–
Cc1nn(-c2ccccc2)c(N2CCCC2)c1/C=N/NC(=O)c1cc2ccccc2cc1O,-4.71% (inactive),–
COc1cc2c(O)c3c(c(-c4ccc5c(c4)OCO5)c2cc1OC)C(=O)OC3,11.1% (inactive),–
O=C(Cc1coc2cc3c(cc12)CCC3)OCC(=O)N1CCCC1=O,-19.4% [at 57.5 µM] (inactive),–
COc1cccc(CNCCc2c[nH]c3ccccc23)c1OCc1ccc(F)cc1,-24.6% (inactive),–
Oc1c(C(Nc2cccc(C(F)(F)F)c2)c2ccncc2)ccc2cccnc12 (centres undefined),–,8.91 µM (active)
O=C(O)CSc1cc(NS(=O)(=O)c2cccc([N+](=O)[O-])c2)c2ccccc2c1O,-27.2% (inactive),–
Cc1nc(SC2CC(=O)N(c3ccccc3)C2=O)n[nH]1 (centres undefined),-17.3% [at 57.5 µM] (inactive),–
COc1ccc(Cc2nnc(N/N=C/c3ccccc3O)[nH]c2=O)cc1OC,–,5.62 µM (active)
CCN(CC)CCNC(=O)c1ccc(NC(=O)c2ccccc2-c2ccc(C(F)(F)F)cc2)cc1,-22.9% [at 57.5 µM] (inactive),–
Cc1ccc(S(=O)(=O)N2CCc3ccccc3CC2)cc1,-8.1% (inactive),–
CC(C)Nc1nc(-c2ccccn2)nc(-c2ccccc2)c1C#N,-5.79% [at 57.5 µM] (inactive),–
COC(=O)C1=C(C)N(Cc2ccccc2)C(=NCCc2cccnc2)N[C@H]1c1ccc(Br)cc1,–,20 µM (active)
Cc1cc(C)c(S(=O)(=O)/N=C2\C=C(Nc3ccc(C(=O)O)cc3)C(=O)c3ccccc32)c(C)c1,–,2 µM (active)
CCCCC(=O)N(C)c1c(CC)nc2c(OCc3ccc(Cl)cc3Cl)cccn12,-21.3% (inactive),–
CC(C)=CCc1ccc(O)c(=O)cc1C(C)C,-27.9% (inactive),–
Cc1ccccc1C(=O)/C(C#N)=N/Nc1c(C)n(C)n(-c2ccccc2)c1=O,–,10 µM (active)

SMILES,"activity change, negative = cytotoxicity",Potency
COc1ccc(Nc2oc(COc3ccccc3OC)nc2C#N)cc1,-11.6% (inactive),–
Cc1ccc(-c2nc3ccc(Cl)cn3c2CC(C)(C)C)cc1,17.4% (inactive),–
O=C1C=C(NCCc2cc(Br)c(O)c(Br)c2)C(=O)c2ncccc21,–,8.91 µM (active)
Cc1cc(C)c(C)c(OC(=O)c2sc(Cl)nc2C)c1,–,20 µM (active)
CCCOc1ccccc1C1NC(=O)NC(C)=C1C(=O)OCc1ccccc1 (centres undefined),-3.94% (inactive),–
COCCCNCCCOc1ccc(Cl)cc1C(C)(C)C,–,25.1 µM (active)
COc1ccc(C(=O)Cn2c(C(=O)/C=C/c3ccccc3)nc3ccccc32)cc1,–,3.16 µM (active)
COc1cc(C)c(C(=O)CC(=O)c2c(C)cc(OC)cc2C)c(C)c1,5.25% (inactive),–
O=C(CN1C(=O)c2ccccc2S1(=O)=O)c1ccc(Cl)cc1Cl,6.64% [at 57.5 µM] (inactive),–
N#Cc1ccc(-c2nc3cc(Cl)ccc3c(=O)n2O)cc1,-23.8% (inactive),–
CCn1c(C)cc(C(=O)CN2C(=O)c3ccccc3S2(=O)=O)c1C,-1.67% (inactive),–
Cc1ccc(NC(=O)c2ccc(-c3nn(C)c(=O)c4ccccc34)cc2)cc1,-10.4% [at 57.5 µM] (inactive),–
Cc1ccc(/C=C2/SC(=S)N(CCCC(=O)Nc3cc([N+](=O)[O-])ccc3O)C2=O)cc1,–,25.1 µM (active)
CCn1cc(C(=O)NCc2cccc(F)c2)c(=O)c2cc(F)c(N3CCN(C(=O)c4ccco4)CC3)cc21,–,22.4 µM (active)
Cc1ccccc1C(=O)N/N=C/c1ccc([N+](=O)[O-])s1,–,22.4 µM (active)
CC(SC(C)C(=O)NN=Cc1cccc(Cl)c1)C(=O)NN=Cc1cccc(Cl)c1 (centres undefined),-17.2% (inactive),–
CCCCC(=O)NC(c1ccco1)c1cc(Cl)c2cccnc2c1O (centres undefined),12.6% [at 57.5 µM] (inactive),–
CC(Nc1ccccc1CO)C(=O)Nc1cccc(Cl)c1Cl (centres undefined),-16.1% [at 57.5 µM] (inactive),–
Cc1nc(-c2c(C(F)(F)F)noc2-c2ccc(O)cc2O)cs1,-5.74% [at 57.5 µM] (inactive),–
CC(C)CC(N)c1csc(NC(=O)Nc2ccccc2C(C)(C)C)n1 (centres undefined),-16.4% (inactive),–
CCC1=C(OC(=O)N(CC)CC)N2C(=O)OC(=NCCc3c[nH]c4ccccc34)[C@]2(Cc2ccccc2)[C@H]2C1=CC[C@H]1C(=O)N(c3ccccc3)C(=O)[C@H]12,-10.1% [at 57.5 µM] (inactive),–
Cc1sc(NC(=O)c2cc(-c3ccc(Cl)cc3)nc3ccccc23)c(C(N)=O)c1C,–,8.91 µM (active)

SMILES,"activity change, negative = cytotoxicity",Potency
Cc1cccc(OCCSc2nc3ncnc(N)c3[nH]2)c1,-23.6% [at 57.5 µM] (inactive),–
O=C(Nc1nc(-c2ccc(S(=O)(=O)N3CCOCC3)cc2)cs1)c1ccccc1,-11.8% (inactive),–
S=C(NCCCN1CCOCC1)N1CCN(c2nc(-c3ccccc3)cs2)CC1,-1.81% [at 57.5 µM] (inactive),–
Cn1c(/C=C/c2cccc([N+](=O)[O-])c2)c([N+](=O)[O-])c(=O)n(C)c1=O,–,14.1 µM (active)
O=C1/C(=C/c2ccncc2)CCC/C1=C\c1ccncc1,–,5.62 µM (active)
Cn1c(=O)c2cc(NC(=O)Nc3cccnc3)ccc2n1Cc1ccc(Cl)cc1,-16.4% [at 57.5 µM] (inactive),–
CCCc1cc(NCc2ccccn2)n2nc(C)c(-c3ccccc3)c2n1,-18.3% (inactive),–
CN(c1ccc(OCC(=O)N2CCN(c3ccc(F)cc3)CC2)cc1)S(=O)(=O)c1cccs1,11.3% (inactive),–
COc1ccc(CNC(=O)CSc2nc(-c3ccccc3)cc(-c3cccs3)c2C#N)cc1,-20.3% (inactive),–
Cc1cccc(/C=N/NC(=O)c2c(-c3ccccc3)noc2C)c1O,-27.5% (inactive),–
CCOC(=O)C1CCN(c2ncnc3c2cnn3-c2ccc(Cl)cc2)CC1,9.73% [at 57.5 µM] (inactive),–
N#Cc1cc2cc3c(cc2nc1SCC(=O)N1CCOCC1)OCCO3,0.63% (inactive),–
O=c1c2c(nc3c(-c4ccc(Cl)cc4)c[nH]n13)CCC2,-20.6% (inactive),–
NC1=NC[C@H](Cc2ccccc2)N1CCCCC1CCCCC1,-3.06% (inactive),–
O=C(CP(=O)(c1ccccc1)c1ccccc1)N/N=C/c1cc(Br)cc(Br)c1O,4.95% (inactive),–
CN1CCN(CC#CCn2c3ccccc3c3ccccc32)CC1,-3.45% [at 57.5 µM] (inactive),–
O[C@@H]1[C@@H](O)C=C2CCN3Cc4cc5c(cc4[C@H]1C23)OCO5 (some centres undefined),–,6.31 µM (active)
COCC(=O)OC/C(O)=C(\C#N)c1nc2ccccc2[nH]1,9.99% (inactive),–
CCCCC(=O)NNC(=S)NC(=O)c1ccc(C)cc1,-18.1% (inactive),–
CC(C)(C)c1ccc(C(=O)N2CCCCCC2=O)cc1,-17.4% [at 57.5 µM] (inactive),–
O=C(NN=Cc1ccc(O)cc1O)c1ccccc1NS(=O)(=O)c1cccs1,-18.8% (inactive),–
Cn1c(SCC(=O)N/N=C/c2ccc([N+](=O)[O-])s2)nnc1-c1ccc(Cl)cc1,–,10 µM (active)

SMILES,"activity change, negative = cytotoxicity",Potency
C(=N\NC(=Nc1ccccc1)c1ccccn1)/c1ccccn1,-16.1% [at 57.5 µM] (inactive),–
C/C(=C\C(=O)c1ccc(Br)cc1)NNC(=O)c1ccc(O)cc1,–,12.6 µM (active)
CCOC(=O)c1sc2nc(CSc3ccccc3)nc(NCCN(C)C)c2c1C,-19.6% [at 57.5 µM] (inactive),–
CC1Sc2ccc(S(=O)(=O)CCC(=O)N3CCN(c4cccc(Cl)c4)CC3)cc2NC1=O (centres undefined),-24.1% [at 57.5 µM] (inactive),–
CCN(CC)CCn1nc2c3c(cccc3c1=O)-c1ccccc1-2,–,11.2 µM (active)
O=C(N/N=C/c1ccccc1O)C1CCCC1,-25.6% [at 57.5 µM] (inactive),–
COc1ccccc1NC(=S)NC(=O)c1ccc(Cn2cc(Br)cn2)cc1,3.03% [at 57.5 µM] (inactive),–
Clc1cccc(-c2nc(NCc3cccnc3)c3ccccc3n2)c1,-12.7% [at 57.5 µM] (inactive),–
CCCC(=O)OC/C(O)=C(\C#N)c1nc2ccccc2[nH]1,-7.86% (inactive),–
Cn1c(/C=C/c2ccc(Cl)cc2)c([N+](=O)[O-])c(=O)n(C)c1=O,–,12.6 µM (active)
CCOc1ccc(NCc2cccn2-c2nnc(N3CCC(C(=O)NCCCN4CC(C)CC(C)C4)CC3)s2)cc1 (centres undefined),-19.6% (inactive),–
COc1ccc(-c2sc3ccc(OC)cc3c2-c2ccc(O)cc2)cc1,-12.9% (inactive),–
CCc1cc[n+](C2=C([O-])c3ccccc3C(=O)/C2=N\S(=O)(=O)c2cccs2)cc1,–,17.8 µM (active)
COc1ccc(NC(=O)c2cc(-c3cc(Cl)ccc3OC)n[nH]2)cc1OC,–,0.398 µM (active)
Cc1ccc2c(Cl)cc(Cl)c(OCC(=O)Nc3cc(S(=O)(=O)N(C)C)ccc3C)c2n1,-8.55% (inactive),–
COCCCn1c(-c2ccc(S(=O)(=O)N3CCOCC3)cc2)csc1=Nc1ccccc1,2.74% (inactive),–
CCC(C)n1cnc2c(c1=O)c1nc3ccccc3nc1n2-c1ccc2c(c1)OCCO2 (centres undefined),8.96% [at 57.5 µM] (inactive),–
COc1ccccc1C(=O)Nc1nc(-c2ccc(S(=O)(=O)N3CCOCC3)cc2)cs1,-25% (inactive),–
Cc1cc(Cl)ccc1-c1cc2nc(NCCCN(C)C)n(C)c(=O)c2s1,-11.6% (inactive),–
CCC(=O)NC(c1ccco1)c1cc(Cl)c2cccnc2c1O (centres undefined),-15% (inactive),–
CCN1CCN(CCNC(=O)c2ccc(/C=C3/Sc4ccccc4N(Cc4cccc(C)c4)C3=O)cc2)CC1,-10.5% [at 57.5 µM] (inactive),–
